Compound activity from PubChem BioAssay.
Rtt109 HAT inh – inhibitors of Candida albicans Rtt109/Vps75 histone acetyltransferase. purified Rtt109/Vps75, ThioGlo CoA-SH fluorescence, 4 h. Q5AAJ8. 330,000 tested, 0.16% active. inhibition, % at 34.9 µM;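 active means inhibition of at least 50% in every replicate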
rCAG binder – r(CAG) repeat RNA binding. 370,000 tested, 1.3% active. AID 651821. TO-PRO-1 dye displacement fluorescence. inhibition, % at 3 µM;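 active means inhibition above the plate cutoff, the mean of all test compounds on that plate plus 3 SD, cut at about 35% in these data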;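 further: higher means more dye released from RNA so lower well fluorescence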
ALR inh – blocks human ALR sulfhydryl oxidase activity; P55789; purified ALR, DTT oxidation, H2O2 HRP-luminol luminescence; inhibition, % (concentration not given with the values); 290,000 tested, 3.8% active;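 active means mean replicate inhibition above about 79%, with every replicate also reaching it, limit read from the data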
ABHD5-PLIN5 inh – blocks binding of human ABHD5 to perilipin-5; Split G. princeps luciferase complementation, luminescence, 4 h; 360,000 tested, 0.78% active; AID 602281; inhibition, % at 4 µM;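 active means inhibition above the mean inhibition across every tested compound plus 3 SD, cut at about 22% in these data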
LANA-H2A inh – blocks KSHV LANA binding to histone H2A/H2B; Q9QR71; cell-free LANA-H2A/H2B peptide, fluorescence polarization; inhibition, % (test concentration not listed); 320,000 tested, 0.6% active; AID 2629; in the data active means inhibition mostly above about 10%, no sharp cut-off; inactive means mostly below about 6.7%
Target sequence (Q9QR71 whole entry, looked up): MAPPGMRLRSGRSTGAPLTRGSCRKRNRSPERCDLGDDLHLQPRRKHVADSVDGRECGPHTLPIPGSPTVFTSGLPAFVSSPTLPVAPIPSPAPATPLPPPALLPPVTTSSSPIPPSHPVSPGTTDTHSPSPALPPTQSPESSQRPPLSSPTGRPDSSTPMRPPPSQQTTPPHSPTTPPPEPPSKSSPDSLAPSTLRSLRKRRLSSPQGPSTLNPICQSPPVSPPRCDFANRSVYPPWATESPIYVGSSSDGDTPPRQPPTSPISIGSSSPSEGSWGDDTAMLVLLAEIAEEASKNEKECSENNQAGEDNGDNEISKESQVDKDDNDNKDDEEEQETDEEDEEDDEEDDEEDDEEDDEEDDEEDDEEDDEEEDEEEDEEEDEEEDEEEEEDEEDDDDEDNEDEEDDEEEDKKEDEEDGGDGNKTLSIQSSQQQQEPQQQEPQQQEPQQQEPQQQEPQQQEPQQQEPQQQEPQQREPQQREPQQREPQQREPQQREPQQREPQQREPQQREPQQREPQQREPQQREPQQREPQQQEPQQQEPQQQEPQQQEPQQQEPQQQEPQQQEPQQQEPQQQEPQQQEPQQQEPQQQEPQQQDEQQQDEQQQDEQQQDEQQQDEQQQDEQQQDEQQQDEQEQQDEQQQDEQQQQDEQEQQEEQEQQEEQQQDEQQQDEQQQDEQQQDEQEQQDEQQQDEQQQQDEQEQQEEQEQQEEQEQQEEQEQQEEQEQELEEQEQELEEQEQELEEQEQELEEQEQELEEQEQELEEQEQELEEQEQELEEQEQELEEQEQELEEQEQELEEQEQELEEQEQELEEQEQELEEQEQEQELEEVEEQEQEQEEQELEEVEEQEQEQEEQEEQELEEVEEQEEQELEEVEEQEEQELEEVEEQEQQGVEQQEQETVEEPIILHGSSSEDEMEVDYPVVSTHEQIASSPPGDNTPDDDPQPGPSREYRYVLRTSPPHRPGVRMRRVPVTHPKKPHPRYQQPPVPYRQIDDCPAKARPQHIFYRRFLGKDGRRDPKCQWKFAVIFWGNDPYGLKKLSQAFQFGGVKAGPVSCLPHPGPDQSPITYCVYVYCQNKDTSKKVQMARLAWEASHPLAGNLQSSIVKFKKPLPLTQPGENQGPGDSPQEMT
PRMT1 FP inh – PRMT1 (human) inhibition, primary screen | inhibition, % at 2.79 µM | recombinant PRMT1, activity-based probe fluorescence polarization | AID 652257 | 370,000 tested, 1.3% active;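 active means inhibition above about 21% made by adding two undisclosed values, limit read from the data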
Large screens that a line does not name were inactive. Sampled rows, rich in hits. Any-hit rate of the full collection: about 5.9%.

O=C(c1ccc2c(c1)OCO2)N1CCN=C1SCc1cccnc1	ALR inh 98
COc1cc(OC)cc(C(=O)Nc2ccc(S(=O)(=O)Nc3ccccn3)cc2)c1	none (no result: ALR inh)
C=CCSc1nc(O)c(C2OC(=O)c3c2ccc(OC)c3OC)c(=O)n1-c1ccccc1 (stereo not given)	ALR inh 97
Cc1nc(SC(C)C(=O)c2c(N)n(C)c(=O)n(C)c2=O)c2c(C)c(C)sc2n1 (stereo not given)	ALR inh 91
COc1cc(/C=N/NC(=O)CCN2CCCCC2)ccc1O	ALR inh 99
O=C(OCc1ccc(CSc2nnc(-c3cccc4ccccc34)o2)cc1)c1ccc(F)cc1	none (no result: Rtt109 HAT inh, rCAG binder, ALR inh, ABHD5-PLIN5 inh, LANA-H2A inh)
CCc1nc2c(OCc3cc(Cl)cc(Cl)c3)cccn2c1N(C=O)Cc1ccccc1	none (no result: Rtt109 HAT inh, ALR inh, LANA-H2A inh)
COc1ccc(-n2c(-c3ccco3)n[nH]c2=S)cc1	ALR inh 95.4
CC(NCc1ccco1)C(=O)N1CCN(c2cccc(C(F)(F)F)c2)CC1 (stereo not given)	none (no result: Rtt109 HAT inh, ALR inh, ABHD5-PLIN5 inh, LANA-H2A inh)
COc1ccc(CC(=O)Nc2ccc(S(=O)(=O)Nc3cc(C)on3)cc2)cc1OC	none
COc1cccc(NC(=O)CSc2nccn2-c2cccc(OC)c2)c1	ALR inh 97.6
CNc1ccc(Br)cc(C(=O)/C=C/c2ccc(Cl)cc2Cl)c1=O	ABHD5-PLIN5 inh 57, PRMT1 FP inh 22
CCN(C[C@H]1[C@@H](c2ccc(C3=CCCC3)cc2)[C@H](CO)N1C(=O)c1cccnc1)S(=O)(=O)c1ccccc1[N+](=O)[O-]	none (no result: Rtt109 HAT inh, ALR inh, ABHD5-PLIN5 inh, LANA-H2A inh)
COc1ccc(-c2cc(C(F)(F)F)c3c(=O)n(-c4ccccc4)[nH]c3n2)cc1	ALR inh 99 (no result: Rtt109 HAT inh, rCAG binder, PRMT1 FP inh)
O=C(/C=C/c1ccc([N+](=O)[O-])cc1)NCc1ccco1	none (no result: ALR inh)
Fc1ccccc1-c1nc(NCc2ccco2)c2ccccc2n1	none (no result: Rtt109 HAT inh)
Cc1cc(/C=C2\C(=N)N3N=CSC3=NC2=O)c(C)n1Cc1ccccc1	ALR inh 88
CCN(CC)S(=O)(=O)c1cccc(-c2csc(C)n2)c1	ALR inh 97.3
CC(C(=O)Oc1ccc2c(c1)OCO2)N1C(=O)c2ccccc2C1=O (stereo not given)	LANA-H2A inh 21 (no result: Rtt109 HAT inh, rCAG binder, ABHD5-PLIN5 inh, PRMT1 FP inh)
COc1ccc(-n2c(SCC(=O)Nc3ccc4c(c3)OCO4)nc3sc4c(c3c2=O)CCCC4)cc1	none (no result: Rtt109 HAT inh, ALR inh, ABHD5-PLIN5 inh, LANA-H2A inh)
Cc1ccc(S(=O)(=O)Nc2ccc(N3CCCCC3)cc2)cc1	ALR inh 98
COC(=O)[C@]12C[C@H](CC(=O)N3CCSCC3)C(=O)N(CCc3ccc(OC)c(OC)c3)C1=C[C@H](C(C)(C)C)O[C@@H]2C	none (no result: Rtt109 HAT inh, ALR inh, ABHD5-PLIN5 inh, LANA-H2A inh)
Clc1ccc(-c2nc3c4ccccc4ccn3c2Cc2ccsc2)cc1	none (no result: Rtt109 HAT inh, ALR inh, LANA-H2A inh)
CCOC(=O)c1c(NC(=O)c2cccc([N+](=O)[O-])c2C(=O)O)sc2c1CCCC2	none
Cc1cc(C(=O)N2CCCC(C(=O)c3cccc(C(F)(F)F)c3)C2)nc(C)n1 (stereo not given)	LANA-H2A inh 14
O=C(NC1CC1)c1ccc(NS(=O)(=O)c2ccccc2)cc1	none
CCCCC[C@H](C)N1C[C@@H](COCc2ccccc2)Oc2cc(N3CCC[C@@H]3COC)ccc2S1(=O)=O	none (no result: Rtt109 HAT inh, ALR inh, LANA-H2A inh)
COCCn1c(SCC(=O)Nc2cc(C)cc(C)c2)nnc1C(C)C	ALR inh 100
Cc1cc(SCC(=O)Nc2ccc(O)cc2)n2nc(C)c(-c3ccccc3)c2n1	ALR inh 99
COC(=O)NCC(c1ccco1)N1CCN(c2ccc(OC)cc2)CC1 (stereo not given)	ALR inh 89
Cn1c(=O)c2c(nc(N/N=C/c3cccs3)n2Cc2ccccc2)n(C)c1=O	ALR inh 96
COc1cc(/C=C(\C#N)c2nc3ccc(C)cc3[nH]2)c([N+](=O)[O-])cc1OC	none
Cc1noc(C)c1CCC(=O)Nc1cc(C(=O)O)ccc1Cl	none (no result: Rtt109 HAT inh, ALR inh, LANA-H2A inh)
CS(=O)(=O)Nc1ccc(C(=O)Nc2ccc3ccccc3c2)cc1	none (no result: ALR inh)
CCc1ccc(CCNC(=O)OCCCN2CCC3(CCC(c4ccccc4)CC3)C2=O)cc1 (stereo not given)	none (no result: Rtt109 HAT inh, ALR inh, ABHD5-PLIN5 inh, LANA-H2A inh)
CC(Sc1ccc(S(=O)(=O)N2CCCCC2)cn1)C(N)=O (stereo not given)	none (no result: Rtt109 HAT inh, ALR inh, LANA-H2A inh)
CCCCc1nnc(NC(=O)CSc2nc(=O)cc(N)n2-c2ccccc2)s1	none
COc1ccc(NC2CCCN(C(=O)c3cccnc3SC)C2)cc1OC (stereo not given)	ALR inh 100
CCOC(=O)Cc1ccc(Nc2nc(NCc3ccccc3)nc3ccsc23)cc1	none (no result: Rtt109 HAT inh, ALR inh, LANA-H2A inh)
COc1cc(/C=C(\C#N)C(=O)NC(C)C)cc(Cl)c1O	ALR inh 97
O=C(CCC(=O)c1cccs1)Nc1ccc(N2CCCCC2)cc1	ALR inh 90
CCCCc1cc(=O)oc2cc(C)cc(OCC(=O)NCc3ccccn3)c12	none
CC1CCN(S(=O)(=O)c2ccc(NC(=O)C3CSC4(C)CCC(=O)N34)cc2)CC1 (stereo not given)	none
CCCC1CCC2(CC1)CCC2OC(=S)NCCc1ccc(Cl)cc1 (stereo not given)	none (no result: Rtt109 HAT inh, rCAG binder, ALR inh, ABHD5-PLIN5 inh, LANA-H2A inh)
O=C(CCCc1nc2ccccc2s1)N1CCN(c2ccccc2)CC1	PRMT1 FP inh 23
Cc1cccc(C)c1NC(=O)Nc1nc(C(N)c2ccccc2Cl)cs1 (stereo not given)	none (no result: Rtt109 HAT inh, ALR inh, LANA-H2A inh)
O=C(N/N=C(\CC(=O)c1cccs1)C(F)(F)F)c1ccncc1	ALR inh 98.2
Cc1ccc(N/N=C/c2cccnc2)cc1	ALR inh 100.7
O=S(=O)(NCC(c1cccnc1)N1CCN(c2ccccc2)CC1)c1cccs1 (stereo not given)	ALR inh 98
NC(=O)c1c(NC(=O)C2CC=CCC2C(=O)O)sc2c1CCCCC2 (stereo not given)	PRMT1 FP inh 23
CCCN(CCC)c1ccc(CC(=O)NC(C)Cc2ccccc2)cc1 (stereo not given)	ALR inh 98
Cc1cc(C)nc(NS(=O)(=O)c2ccc(NC(=O)c3nn(-c4ccccc4)ccc3=O)cc2)n1	none (no result: ALR inh)
C=CCN1C(=O)[C@@H](CC(=O)NCCCC)[C@]2(C(=O)OCC)CCCCC/C=C/12	none (no result: Rtt109 HAT inh, ALR inh, ABHD5-PLIN5 inh, LANA-H2A inh)
O=C(CN1C(=O)C2CCCN2C(=O)c2ccccc21)Nc1ccccc1-n1cccc1 (stereo not given)	LANA-H2A inh 30 (no result: Rtt109 HAT inh, rCAG binder, ABHD5-PLIN5 inh, PRMT1 FP inh)
CC(=O)N1CCN(c2ccc(N3CCN(C(C)=O)[C@@H](C)C3)c(C)c2)[C@H](C)C1	none (no result: Rtt109 HAT inh, ALR inh, ABHD5-PLIN5 inh, LANA-H2A inh)
C[C@@H]1ON(C)[C@H]2C[C@H]3c4[nH]c5c(-c6ccc(Cl)cc6)cccc5c4CCN3C(=O)[C@@H]12	none (no result: Rtt109 HAT inh, ALR inh, ABHD5-PLIN5 inh, LANA-H2A inh)
O=C(Oc1ccccc1C(=O)Nc1ccccc1)c1ccc(Br)c([N+](=O)[O-])c1	ALR inh 97
COC(=O)[C@]12C[C@H](CC(=O)NCCCCc3ccccc3)C(=O)N(CCC3=CCCCC3)C1=C[C@H](C(C)C)O[C@@H]2C1CC1	none (no result: Rtt109 HAT inh, ALR inh, ABHD5-PLIN5 inh, LANA-H2A inh)
CC/C(=C(/CC)c1ccc(O)cc1)c1ccc(O)cc1	ALR inh 99.0
O=C(CN(Cc1ccccc1Cl)C(=O)CNS(=O)(=O)c1ccc(F)cc1)NCC1CCCO1 (stereo not given)	none
Cc1cccc(NC(=O)CSCC(=O)Nc2ccccc2N2CCCCC2)c1	none
CCc1nc(NCc2ccco2)c2oc3ccccc3c2n1	ALR inh 88
